± gives the standard deviation of the averaged measurements.
test system: Drosophila ezoana antennal basiconic sensillum ab7; experiment: odor-evoked OSN spike response (post minus pre-stimulus); higher = stronger neuronal excitation; details: odor dilution: 10^-4
Method: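 Single sensillum recordings from antennal basiconic sensilla of D. ezoana. A 500 ms pulse of odorant (10^-4 in mineral oil or DMSO) was delivered; the response is the change in action potential frequency between the 1 s pre- and post-stimulus windows (spikes/s).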

**Q.** Which “odor-evoked OSN spike response” value does the source give for `CCCCCCO` [1-hexanol] here?
**A.** 53.6 ± 33 spikes/s

**Q.** For `CCCCCC(=O)OCC` [ethyl hexanoate], which “odor-evoked OSN spike response” value is on record?
**A.** 74.4 ± 40 spikes/s

**Q.** For `C=CC(O)CCCCC` (centres undefined) [1-octen-3-ol], which “odor-evoked OSN spike response” value is on record?
**A.** 107 ± 43 spikes/s

**Q.** Which “odor-evoked OSN spike response” value does the source give for `CCCCCCCC(C)=O` [2-nonanone] here?
**A.** 66.8 ± 40 spikes/s

**Q.** With `CCCCCCCC(C)O` (centres undefined) [2-nonanol] as the compound, how does the “odor-evoked OSN spike response” value read?
**A.** 52.3 ± 32 spikes/s

**Q.** How did the “odor-evoked OSN spike response” value turn out when `C[C@H]1CCC[C@@]2(C)CCCC[C@]12O` [geosmin] was run?
**A.** 3.51 ± 21 spikes/s

**Q.** For `CCOC(=O)C(C)O` (centres undefined) [Ethyl lactate], which “odor-evoked OSN spike response” value is on record?
**A.** 60.2 ± 36 spikes/s

**Q.** Which “odor-evoked OSN spike response” value does the source give for `CCCCC(C)=O` [2-hexanone] here?
**A.** 50.2 ± 29 spikes/s

**Q.** How did the “odor-evoked OSN spike response” value turn out when `CCCCCC(C)=O` [2-heptanone] was run?
**A.** 138 ± 39 spikes/s

**Q.** For `CC(=O)CCC=C(C)C` [6-methyl-5-hepten-2-one], which “odor-evoked OSN spike response” value is on record?
**A.** 140 ± 40 spikes/s

**Q.** Which “odor-evoked OSN spike response” value does the source give for `CCCC(=O)CC` [3-hexanone] here?
**A.** 53.1 ± 33 spikes/s

**Q.** Which “odor-evoked OSN spike response” value does the source give for `CCOC(=O)CC(C)O` (centres undefined) [Ethyl-3-hydroxybutyrate] here?
**A.** 80.1 ± 47 spikes/s

**Q.** `CCCCC(C)O` (centres undefined) [2-hexanol] was tested. Which “odor-evoked OSN spike response” value did it give?
**A.** 56.1 ± 29 spikes/s

**Q.** With `CCCCCOC(C)=O` [pentyl acetate] as the compound, how does the “odor-evoked OSN spike response” value read?
**A.** 59.2 ± 30 spikes/s

Source: the supplement of paper PMC10477191
